Only some compounds are listed: those with a hit (about 1.1% of all), similar ones and a draw of the others.
MOR-DOR ag – OPRM1-OPRD1 heterodimerization agonism; activation, % at 9.3 µM; cells, luminescence; 340,000 compounds, 0.3% hits; AID 504326; P35372+P41143; in the data active = activation above about 18%
HTR5A inv ctr – counter-screen for OPRM1-OPRD1 inverse agonists: human HTR5A inverse agonism; P47898; HTR5A cell line, luminescence; inhibition, % at 9.3 µM; AID 504634; 340,000 compounds, 0.083% hits; in the data active = inhibition mostly above about 23%, no sharp cut-off; inactive = mostly below about 18%
Target sequence (P47898 whole entry, looked up): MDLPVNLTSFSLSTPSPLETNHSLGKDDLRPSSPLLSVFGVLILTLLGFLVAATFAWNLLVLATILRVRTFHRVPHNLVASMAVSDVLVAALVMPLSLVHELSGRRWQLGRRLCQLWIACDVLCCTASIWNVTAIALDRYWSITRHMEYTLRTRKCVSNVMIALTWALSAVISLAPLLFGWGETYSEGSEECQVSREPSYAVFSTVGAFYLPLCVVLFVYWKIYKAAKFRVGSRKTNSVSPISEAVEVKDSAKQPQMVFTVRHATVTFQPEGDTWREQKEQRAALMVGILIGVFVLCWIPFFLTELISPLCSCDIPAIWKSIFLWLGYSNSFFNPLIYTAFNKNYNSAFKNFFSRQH
MOR-DOR inv ag – mu-delta opioid heterodimer inverse agonism; P35372+P41143; cell-based MOR-DOR heterodimer luminescence; inhibition, % at 9.3 µM; 340,000 compounds, 0.21% hits; AID 504357; in the data active = inhibition above about 22%, passing the limit was not always enough
HTR5A ag ctr – HTR5A agonism, opioid heterodimer counter-screen; P47898; HTR5A agonist assay, luminescence, cell-based; activation, % at 9.3 µM; 340,000 compounds, 0.61% hits; AID 504692; in the data active = activation mostly above about 9.5%, no sharp cut-off; inactive = mostly below about 7.6%
OPRM1-D1 inv cf – confirmation of human OPRM1-OPRD1 heterodimerization inverse agonists | shares compounds with MOR-DOR inv ag | cells expressing OPRM1/OPRD1 heterodimer, luminescence | inhibition, % at 9.3 µM | 580 compounds, 20% hits; in the data active = inhibition above about 32%
HTR5A inv count – HTR5A inverse agonism, opioid heterodimer counter-screen | shares compounds with MOR-DOR inv ag | HTR5A-expressing cells, luminescence | inhibition, % at 9.3 µM | 580 tested, under 10 active; call rule not given here
Each line names hits and unclear results; the compound was inactive in the other large screens (follow-up assays come after a bar, where shown).

COCCn1c(SCC(=O)Nc2cc(C)on2)nc2ccccc2c1=O	none
N#CC1(Nc2cccc(Br)c2)C(=O)Nc2ccccc21 (stereo not drawn)	MOR-DOR inv ag 50 | OPRM1-D1 inv cf inactive | HTR5A inv count inactive
Cc1ccc(Cl)c2c1NC(=O)C2(O)CC(=O)c1ccc(Br)cc1 (stereo not drawn)	MOR-DOR inv ag 30 | OPRM1-D1 inv cf inactive | HTR5A inv count inactive
NC[C@H](Cc1ccccc1)NCCCCC1CCCCC1	none
O=C(Nc1nc(-c2ccco2)c(-c2ccco2)s1)C1CCC1	none
CS(=O)(=O)Nc1cccc(C(=O)CC2(O)C(=O)Nc3ccc(Br)cc32)c1 (stereo not drawn)	MOR-DOR inv ag 35 | OPRM1-D1 inv cf inactive | HTR5A inv count inactive
CC1(C)CN(c2ccccc2)N(C(=O)c2ccc(C#N)cc2)C1=O	MOR-DOR inv ag 51 | OPRM1-D1 inv cf inactive | HTR5A inv count inactive
COc1ccc(CC(=O)OCC(=O)c2ccc(S(=O)(=O)N3CCCCC3)cc2)cc1	MOR-DOR inv ag 50 | OPRM1-D1 inv cf inactive | HTR5A inv count inactive
Cc1ccccc1N=C1C(=O)Nc2ccccc21	MOR-DOR inv ag 56 | OPRM1-D1 inv cf inactive | HTR5A inv count inactive
CCCCOC(=O)Cn1c(-c2ccccc2)nc2ccccc2c1=O	none
NC(=O)c1ccccc1NCC(=O)c1ccc(Cl)cc1	MOR-DOR inv ag 46 | OPRM1-D1 inv cf inactive | HTR5A inv count inactive
CN=C(C)/C(C(=O)OC)=C(/O)c1ccccc1F	none
Cc1nn(-c2ccccc2)c(N)c1N=Nc1ccccc1	none
CC(=O)Nc1cccc(NC(=O)CSc2nnc3ccc(-c4ccccn4)nn23)c1	none
O=C(CC1(O)C(=O)Nc2ccccc21)c1ccc(-n2cnnn2)cc1 (stereo not drawn)	MOR-DOR inv ag 40 | OPRM1-D1 inv cf 33 | HTR5A inv count inactive
CC(C)[C@H](NC(=O)c1ccccc1)C(=O)OCC(=O)c1ccc(S(=O)(=O)N2CCCCC2)cc1	MOR-DOR inv ag 30 | OPRM1-D1 inv cf inactive | HTR5A inv count inactive
CC(=O)N(/N=C1\Sc2ccccc2C1=O)c1ccccc1C	MOR-DOR inv ag 51 | OPRM1-D1 inv cf inactive | HTR5A inv count inactive
O=C(COC(=O)c1ccco1)c1ccc(S(=O)(=O)N2CCCCC2)cc1	MOR-DOR inv ag 53 | OPRM1-D1 inv cf inactive | HTR5A inv count inactive
CCC1CCCCN1CCCNC(=O)Cn1ncc2c([nH]c3ccc(C)cc32)c1=O (stereo not drawn)	none
Cn1c(=O)c2c(O)c(Cc3ccccc3)c(=O)n(C)c2n(C)c1=O	none
O=C(CC1(O)C(=O)Nc2ccccc21)c1cccc(Br)c1 (stereo not drawn)	MOR-DOR inv ag 33 | OPRM1-D1 inv cf inactive | HTR5A inv count inactive
CN(C)c1ccc(CC(=O)c2nc3ccccc3s2)cc1	MOR-DOR inv ag 24 | OPRM1-D1 inv cf inactive | HTR5A inv count inactive
Cc1ccc(NC(=O)CS(=O)CC(=O)Nc2ccccc2-c2ccc(C)o2)cc1 (stereo not drawn)	MOR-DOR inv ag 35 | OPRM1-D1 inv cf inactive | HTR5A inv count inactive
Cc1ccn(-c2ccc(NC(=O)c3cccs3)cc2)n1	none
O=C(O)c1ccc(/C=N/Nc2ncc(Cl)cc2Cl)cc1	none
CC1(C)CN(c2ccccc2)N(C(=O)c2ccc(F)cc2)C1=O	MOR-DOR inv ag 46 | OPRM1-D1 inv cf inactive | HTR5A inv count inactive
COc1ccccc1N1CCN(C(=O)c2sc3ncnc(N4CCN(c5ccccn5)CC4)c3c2C)CC1	none
CCOc1ccc(-c2nnc(NC(=O)Cc3ccc(OC)cc3)o2)cc1	none
O=C(CNc1ccc(F)cc1)c1ccccc1	MOR-DOR inv ag 37 | OPRM1-D1 inv cf inactive | HTR5A inv count inactive
O=C(COC(=O)c1ccccc1)c1ccc(S(=O)(=O)N2CCCCC2)cc1	MOR-DOR inv ag 46 | OPRM1-D1 inv cf 32 | HTR5A inv count inactive
COc1ccc(CCNC(=O)CSc2nc(=O)n3cccc(C)c3n2)cc1OC	none
CC(=O)NS(=O)(=O)c1ccc(NC(=O)COc2cccc3c2OC(C)(C)C3)cc1	none
Cc1ccc(-c2cccc(NC(=O)C3C(C(=O)O)[C@@H]4C=C[C@H]3C4)c2)o1 (stereo partly drawn)	none
COc1ccc(C2C(C(C)=O)=C(C)Nc3ncnn32)cc1 (stereo not drawn)	none
C/C(CC(=O)Nc1ccc(N(C)C)cc1)=N\NC(=O)c1cnccn1	MOR-DOR inv ag 39 | OPRM1-D1 inv cf inactive | HTR5A inv count inactive
O=C(Nc1ccc(N2CCN(Cc3ccccc3F)CC2)cc1)c1ccccc1[N+](=O)[O-]	none
CN1C(=O)C(O)(CC(=O)c2ccccc2O)c2cc(Br)ccc21 (stereo not drawn)	MOR-DOR inv ag 68 | OPRM1-D1 inv cf inactive | HTR5A inv count inactive
CC1=NN(/C(=N\c2nnc(C)s2)Nc2ccc(C(C)(C)C)cc2)[C@H](c2ccc(C)cc2)S1	none
CN1C2CCC1CC(N(CCc1ccccc1)C(=O)c1ccc(Cl)cc1)C2 (stereo not drawn)	none
C=CCn1c(N)c(C(=O)OCCC)c2nc3ccccc3nc21	MOR-DOR inv ag 49 | OPRM1-D1 inv cf inactive | HTR5A inv count inactive
Cc1cc(C)cc(OCC(=O)NNC(=S)NC(=O)C2CC2)c1	MOR-DOR inv ag 39 | OPRM1-D1 inv cf inactive | HTR5A inv count inactive
CC(C)N1CCN(Cc2ccc(Oc3ncccn3)cc2)CC1CCO (stereo not drawn)	none
CCc1cccc(C)c1NC(=S)NCc1ccccc1	none
Cc1ccc2c(c1)C(=O)C(=O)N2CC(=O)OC(C)C	MOR-DOR inv ag 55 | OPRM1-D1 inv cf inactive | HTR5A inv count inactive
ON1C(c2ccccc2C(F)(F)F)N(O)[C@H]2CCCC[C@H]21 (stereo partly drawn)	MOR-DOR inv ag 41 | OPRM1-D1 inv cf inactive | HTR5A inv count inactive
CCOCCCNc1nc2c(C)cccn2c(=O)c1/C=C1\SC(=S)N(CC(C)C)C1=O	none
CCc1cccc2c1NC(=O)C2=O	MOR-DOR inv ag 61 | OPRM1-D1 inv cf inactive | HTR5A inv count inactive
O=C(COC(=O)c1ccc(Br)o1)c1ccc(S(=O)(=O)N2CCCCC2)cc1	MOR-DOR inv ag 65 | OPRM1-D1 inv cf inactive | HTR5A inv count inactive
NC(=O)CN1C(=O)C(O)(CC(=O)c2ccccc2O)c2ccccc21 (stereo not drawn)	MOR-DOR inv ag 43 | OPRM1-D1 inv cf 43 | HTR5A inv count inactive
Cc1cccc(N=C2C(=O)Nc3c(Cl)cccc32)c1	MOR-DOR inv ag 56 | OPRM1-D1 inv cf inactive | HTR5A inv count inactive
O=C(CNc1ccc(Br)cc1)c1ccccc1	none
CNc1sc(C(=O)c2ccccc2F)c(N)c1-c1nc2ccccc2s1	MOR-DOR inv ag 48 | OPRM1-D1 inv cf inactive | HTR5A inv count inactive
Cc1c(C(=O)NCCCN2CCCC2=O)oc2c(Cl)cccc12	none
O=C(COc1ccccc1)OCC(=O)c1ccc(S(=O)(=O)N2CCCCC2)cc1	MOR-DOR inv ag 80 | OPRM1-D1 inv cf inactive | HTR5A inv count inactive
O=C(C[N+]1(CC#Cc2ccccc2)CCOCC1)c1ccccc1	none
N#CC1(Nc2ccccc2)C(=O)Nc2ccccc21 (stereo not drawn)	MOR-DOR inv ag 57 | OPRM1-D1 inv cf inactive | HTR5A inv count inactive
COc1ccc(C2=NN(CN3C(=O)C(=O)c4ccccc43)C(c3ccc(OC)cc3)C2)cc1 (stereo not drawn)	MOR-DOR inv ag 44 | OPRM1-D1 inv cf inactive | HTR5A inv count inactive

Screening data from PubChem.
